“And” between values parts separate entries of the source, which are not always exact repeats. Equal values may be shown once. Inconclusive results are not listed. The source made the active and inactive calls. Unless noted, the call rests on the fitted dose curve; in most records, active means well fitted curve in the direction sought with a large enough effect in the repeat runs; inconclusive means weak or mixed curves; inactive means no such curve, though single readings can be large; an effect the other way counts as inactive or inconclusive.

The nature of assay [1]: qHTS assay for small molecule agonists of the p53 signaling pathway (AID 651631; calls by dose curve; further: nearly all actives have a fitted effect of over 15% in size). Put shortly:
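p53RE-bla HCT-116 cells; compounds 16 h, 37 °C; LiveBLAzer B/G FRET substrate 2 h RT; fluorescence intensity read-out, qHTS format.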
For orientation: In qHTS, concentration-response curves come from the screen itself.

A short description of assay [2]: qHTS assay for small molecules that induce genotoxicity in human embryonic kidney cells expressing luciferase-tagged ATAD5 (AID 651632). Further: nearly all actives have a fitted effect of over 15% in size. The method in brief:
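Luminescent reporter readout, HEK293T ATAD5-luc line: 16 hr drug exposure (37C, 5% CO2) followed by Amplite, 30 min RT.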

Assay [3] is described as follows: qHTS assay for small molecule agonists of the p53 signaling pathway - cell viability (AID 651633; calls by dose curve;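 further: p53RE-bla HCT reporter cells with a stable beta-lactamase p53 reporter; series mostly up to about 83 µM; nearly all actives have a fitted effect of over 30% in size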). Put shortly: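 p53RE-bla cells, seeded at 4,000 per well and rested 5 h at 37 C/5% CO2, received compounds in DMSO for 16 h at 37 C. CellTiter-Glo was then added, and luminescence was read after 30 min at room temperature to gauge cytotoxicity.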
A short description of assay [4]: qHTS assay for small molecules that induce genotoxicity in human embryonic kidney cells expressing luciferase-tagged ATAD5 - cell viability (AID 651634; calls by dose curve; further: nearly all actives have a fitted effect of over 25% in size). The method in brief: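 Viability read: CellTiter-Fluor fluorescence, 30 min at 37C. Cells: HEK293T, luciferase-tagged ATAD5. Exposure: 15.5 hr, 37C, 5% CO2, compound or DMSO vehicle.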
Assay [5] in a line: qHTS assay for small molecule disruptors of the mitochondrial membrane potential - cell viability (AID 720634; calls by dose curve;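 further: human HepG2 liver cancer cells; series mostly up to about 83 µM; nearly all actives have a fitted effect of over 20% in size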). Put shortly: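 HepG2, 1 hr compound, 37 C. ATP luminescence via CellTiter-Glo, 30 min RT, same well as m-MPI.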
Assay [6] can be described thus: qHTS assay for small molecule disruptors of the mitochondrial membrane potential (AID 720635). Further: potency means the concentration at half of the fitted maximal effect. The method in brief:
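HepG2 cells (2,000/well) attached overnight at 37C, then took compound for 1 hr at 37C, 5% CO2. Mito-MPS dye was added for 30 min; fluorescence was read at 490/535 nm (monomers) and 540/590 nm (aggregates).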

The nature of assay [7]: qHTS assay to test for compound auto fluorescence at 590 nm (red) in HepG2 cells (AID 720674). The method in brief: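 Rose Bengal sodium served as the red fluorophore standard. HepG2 monolayers (overnight attachment, MEM with 10% FBS) were exposed to test compounds for 1 hr at 37 C and read at Ex 540/Em 590 nm.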
The nature of assay [8]: qHTS assay to test for compound auto fluorescence at 535 nm (green) in HepG2 cells (AID 720675).
A short description of assay [9]: qHTS assay to test for compound auto fluorescence at 460 nm (blue) in HEK293 cells (AID 720678). Put shortly: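 After cell attachment (4-5 hr, 37C), compounds were pinned onto HEK293 monolayers in 10% dialyzed FBS medium. The blue channel (405/460 nm) was read following overnight culture. Equivalency was calculated against triamterene.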
Assay [10] can be described thus: qHTS assay to test for compound auto fluorescence at 590 nm (red) in HEK293 cells (AID 720679). The method in brief: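 Plates of HEK293 cells (10% dialyzed FBS) are treated with 23 nL compound or DMSO vehicle after a 4-5 hr attachment period, incubated overnight at 37C, and read for red fluorescence at 540/590nm.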
Assay [11] can be described thus: qHTS assay to test for compound auto fluorescence at 535 nm (green) in HEK293 cells (AID 720680).
Assay [12] in a line: qHTS assay to test for compound auto fluorescence at 460 nm (blue) in HEK293 cell free culture (AID 720681). Put shortly:
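Test compounds were pinned into cell-free culture medium (DMEM with 10% FBS) and fluorescence was read directly at Ex/Em 405/460 nm. Signals were expressed as fluorescence equivalents of triamterene, with DMSO vehicle as control.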

Assay [13] in a line: qHTS assay to test for compound auto fluorescence at 535 nm (green) in HEK293 cell free culture (AID 720682). The method in brief: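 Cell-free medium (DMEM, 10% FBS) receives compound or DMSO by pintool. Plate read directly at Ex 485/Em 535 nm. Signal converted to fluorescein equivalency.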
The nature of assay [14]: qHTS assay to test for compound auto fluorescence at 590 nm (red) in HEK293 cell free culture (AID 720683). Put shortly:
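Tox21 10K library compounds were pinned into cell-free DMEM with 10% FBS and fluorescence was read at excitation 540 nm. Activity is expressed as Rose Bengal sodium equivalency.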

A short description of assay [15]: qHTS assay to test for compound auto fluorescence at 590 nm (red) in HepG2 cell free culture (AID 720684). The method in brief: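 Red fluorescence (540 nm excitation, 590 nm emission) was measured after compound transfer into cell-free MEM supplemented with 10% FBS. Values are equivalencies against Rose Bengal sodium.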
The nature of assay [16]: qHTS assay to test for compound auto fluorescence at 460 nm (blue) in HepG2 cell free culture (AID 720685). The method in brief:
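Compound (23 nL) or DMSO pinned into cell-free MEM with 10% FBS; blue fluorescence read at 405/460 nm excitation/emission, expressed as auto-fluorescence equivalency to triamterene.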

Assay [17] can be described thus: qHTS assay to test for compound auto fluorescence at 535 nm (green) in HepG2 cell free culture (AID 720686).
A short description of assay [18]: qHTS assay to test for compound auto fluorescence at 460 nm (blue) in HepG2 cells (AID 720687). The method in brief: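 Cells (2,000/well in MEM with 10% FBS) attached overnight at 37 C, then were exposed to compound or DMSO for 1 hr at 37 C, 5% CO2. Fluorescence read at Ex/Em 405/460 nm, expressed as triamterene-equivalent signal.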
The target of assay [19] is Glucocorticoid receptor (Homo sapiens) (UniProt P04150). In words: qHTS assay to identify small molecule agonists of the glucocorticoid receptor (GR) signaling pathway (AID 720691; active means well fitted activation curve with a large enough effect in the signal ratio in the repeat runs, not every such curve was filed as active; the % refers to the signal ratio). The method in brief:
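qHTS in GR-bla HeLa cells: 4 h settling at 37 C/5% CO2, 18 h compound incubation at 37 C, 2 h LiveBLAzer B/G FRET substrate at room temperature, fluorescence intensity measured.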

Assay [20] has the same target. In words: qHTS assay to identify small molecule antagonists of the glucocorticoid receptor (GR) signaling pathway (AID 720692; active means well fitted inhibition curve with a large enough effect in the signal ratio in the repeat runs, not every such curve was filed as active; the % refers to the signal ratio). The method in brief: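 Inhibition of glucocorticoid signalling is measured in HeLa cells with a GRE-controlled beta-lactamase reporter; cells are co-treated with compound and 5 nM dexamethasone (final) for 18 h before FRET substrate readout.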

Chain of Glucocorticoid receptor (Homo sapiens) (P04150 whole entry, looked up): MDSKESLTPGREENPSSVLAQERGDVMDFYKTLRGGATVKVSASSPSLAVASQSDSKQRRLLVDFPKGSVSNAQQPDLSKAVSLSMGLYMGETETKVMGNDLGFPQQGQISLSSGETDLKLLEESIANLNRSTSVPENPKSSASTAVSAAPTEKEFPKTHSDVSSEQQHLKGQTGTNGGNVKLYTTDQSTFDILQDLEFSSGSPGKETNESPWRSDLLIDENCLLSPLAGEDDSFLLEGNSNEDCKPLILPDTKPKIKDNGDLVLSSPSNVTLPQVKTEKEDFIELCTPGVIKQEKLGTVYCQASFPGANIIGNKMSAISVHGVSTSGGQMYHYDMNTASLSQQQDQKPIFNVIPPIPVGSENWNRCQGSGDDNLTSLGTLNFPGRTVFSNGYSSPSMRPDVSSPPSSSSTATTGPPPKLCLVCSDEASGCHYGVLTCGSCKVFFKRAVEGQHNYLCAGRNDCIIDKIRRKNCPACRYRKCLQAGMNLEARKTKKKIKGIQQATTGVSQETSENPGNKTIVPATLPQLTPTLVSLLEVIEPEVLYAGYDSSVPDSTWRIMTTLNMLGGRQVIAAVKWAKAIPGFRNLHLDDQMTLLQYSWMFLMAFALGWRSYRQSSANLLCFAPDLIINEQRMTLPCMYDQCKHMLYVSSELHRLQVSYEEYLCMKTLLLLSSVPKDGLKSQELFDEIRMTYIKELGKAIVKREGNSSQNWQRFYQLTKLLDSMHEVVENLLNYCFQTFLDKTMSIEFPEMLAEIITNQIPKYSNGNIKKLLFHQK

Turning to `CC(NC(C)(C)C)C(=O)c1cccc(Cl)c1` (centres undefined), the result in assay [1], in assay [2], in [3], in assay [4], in assay [7] and in assay [8] was inactive. Moreover, the compound was called inactive in assay [9], in [10], in assay [11], in [12], in assay [13] and in assay [14]. The compound was classed as inactive in assay [15], in assay [16], in assay [17], in assay [18] and in assay [19]. Moreover, the Potency entry in [5], in assay [6] and in assay [20] was “inactive” each time.
For `Nc1ccc(Cc2ccc(N)cc2)cc1`, the compound was called inactive in assay [1], in assay [2], in assay [3], in assay [4], in [7] and in assay [9]. The result in assay [10], in assay [12], in assay [13], in assay [14], in assay [15] and in assay [16] was inactive. The result in [17], in assay [18] and in [19] was inactive. The Potency result in assay [5], in assay [6] and in [20] was “inactive” in each case.
As for `O=NN1CCCC1`, the compound was classed as inactive in assay [1], in assay [2], in assay [3], in [4], in assay [7] and in assay [8]. For the same compound, the compound was classed as inactive in assay [9], in assay [10], in [12], in [13], in assay [14] and in assay [15]. The compound was classed as inactive in assay [16], in assay [17], in assay [18] and in [19]. Besides, the Potency entry in assay [5], in assay [6] and in assay [20] was “inactive” each time.
For `C=CCO`, the call in assay [1], in [2], in assay [3], in assay [4], in [7] and in assay [8] was inactive. For the same compound, the compound was classed as inactive in assay [9], in assay [10], in [12], in assay [13], in assay [14] and in [16]. The compound was classed as inactive in assay [17], in assay [18] and in assay [19]. Further, the Potency entry in [5], in assay [6] and in [20] was “inactive” in each case.
`Nc1ccccc1C(=O)O`: the outcome in assay [1], in assay [2], in assay [4], in [7], in [8] and in assay [9] was inactive. For the same compound, the call in [10], in assay [11], in assay [12], in assay [13], in assay [14] and in assay [16] was inactive. Further, the call in assay [17] and in assay [18] was inactive. The Potency entry in [5] and in [6] was “inactive” in each case.
As for `CON(C)C(=O)Nc1ccc(Cl)c(Cl)c1`, the call in assay [1], in assay [2], in [3], in assay [4], in assay [7] and in [8] was inactive. For the same compound, the call in assay [9], in assay [10], in assay [11], in assay [12], in [13] and in [14] was inactive. Moreover, the call in assay [15], in assay [16], in assay [17], in assay [18] and in assay [19] was inactive. For the same compound, the Potency in [6] is 61.4 µM (active) and 43.3 µM (active). In [20], the Potency entry was “inactive”.
In the case of `CCN(CC)c1ccccc1`, the compound was classed as inactive in [1], in [2], in assay [3], in assay [4], in [7] and in assay [8]. The result in assay [9], in assay [10], in [11], in assay [12], in [13] and in assay [14] was inactive. Further, the compound was classed as inactive in assay [16], in assay [17], in [18] and in assay [19]. Besides, the Potency result in assay [5] and in assay [20] was “inactive” in each case.
Take `Cc1ccc(N)cc1N`: the compound was called inactive in [1], in assay [2], in assay [3], in [4], in assay [7] and in assay [8]. For the same compound, the result in [10], in [11], in assay [13], in [14], in assay [15] and in assay [16] was inactive. Further, the call in assay [17] and in assay [19] was inactive. Besides, the Potency entry in assay [5] and in assay [20] was “inactive” each time.
